Data on 19 compounds can be found in PubChem BioAssay (NCI).

This is part of a sample that, as a whole, favours compounds with a hit. Of some 83,000 tested, about 20% had one in any assay.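 How to read the values: 0–100, growth inhibition (40 = 60% inhibited); 0, no net growth; -100 to 0, cell death (-40 = 40% of starting cells died; -100 = all dead).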 A number with no mark means an inactive call. Calls of active or inactive are those of the source. Rule for the calls: active = growth percent below 10; inactive = the rest.

The first experiment has as its system HL-60(TB) leukemia. The experiment in a line: NCI-60 one-dose screen, 48 h (100 = growth as untreated, 0 = no growth, -100 = all killed). As to conditions: 30 µM.
For the compound `CNC(=O)c1cc(Oc2ccc(CC(=O)Nc3cc(C(C)(C)C)nn3C)cc2)ccn1`, the growth is 68.2%.
For the compound `CC(C)(C)c1cc(NC(=O)Cc2ccc(-c3cnc4cc(-c5cnn(CCN6CCOCC6)c5)ccc4n3)cc2)no1`, the growth was 6.45% (active).
On the same count and under the same terms, for `CN(C)CCNc1ncc(F)c(-c2cnc3cc(-c4cnn(C)c4)ccn23)n1` the value was 4.9% (active).

Staying with this experiment, now noted: 50 µM.
`S=c1nc[nH]c2nc[nH]c12`: the growth was 12.6%.
On the same count and under the same terms, under `CC1(C)OB(c2ccc(Cn3cc(F)c(=O)[nH]c3=O)cc2)OC1(C)C` stands 32.5%; under `O=c1[nH]cc(F)c(=O)[nH]1`, 77.6%.

Staying with this experiment, now noted: 100 µM.
Regarding `CC(=O)/C=C/c1ccc(N(C)Cc2ccc(C(C)(C)C)cc2)cc1`, the growth is -48.9% (active).
Regarding `O=C(O)c1c(Cl)c(Cl)c(Cl)c(Cl)c1-c1c2cc(I)c(=O)c(I)c-2oc2c(I)c(O)c(I)cc12`, the growth is -52.2% (active).
On the same count and under the same terms, for `CC(=O)/C=C/c1ccc(N(CCO)Cc2ccc(C(C)(C)C)cc2)cc1` the value was -55.3% (active).
Consider `CC(=O)/C=C/c1ccc(OCc2ccc(C(C)(C)C)cc2)cc1`, for which the growth is -32.4% (active).
As to `O=C(O)c1sccc1O`, the growth is 3.63% (active).
Still for that read-out and setting: under `CC(=O)/C=C/c1ccc(OCc2ccc(Cl)cc2)cc1` stands 14%.
On the same count and under the same terms, for `CCc1ccccc1-n1c(N)c(C#N)c(-c2ccc(OC)c(OC)c2)c(C#N)c1=O` the value was 122%; for `Cc1[nH]c(-c2nc3ccccc3[nH]2)c(C)c1C(=O)NC(C)C1CCCCC1` (centres undefined), -83.4% (active).
Still for that read-out and setting: for `CC#C[C@]1(O)CC[C@H]2[C@@H]3CCC4=CC(=O)CCC4=C3[C@@H](c3ccc4c(c3)OCO4)C[C@@]21C` the value was -22.9% (active); for `CCN(Cc1ccccc1)c1ccc(/C=C2\COc3ccccc3C2=O)cc1`, 8.32% (active); for `COc1ccc(Cl)cc1C(=O)NCCc1ccc(S(=O)(=O)NC(=O)NC2CCCCC2)cc1`, 94.2%.
As for `S=P(N1CC1)(N1CC1)N1CC1`, the growth is 9.95% (active).
On the same count and under the same terms, for `COc1ccc(C(=O)/C=C/c2ccc(OCc3cccc(C(F)(F)F)c3)c(OC)c2)cc1OC` the value was -17.8% (active).
